# Measurements published in the supplement of paper PMC9433436.
# ± gives the standard deviation of the averaged measurements. In all, about 4,100 sequences were measured (“relative kcat/Km (krel) vs genomic leader AAAGAU”: median about 1.7, highest 2% from about 6.5 on). Many of the other results were omitted from the sample, so the highest values are more common in it than they were.
# Molecular target: T1, E. coli RNase P holoenzyme (M1 P RNA + rnpA protein) (UniProt P0A7Y8)
# T1 sequence: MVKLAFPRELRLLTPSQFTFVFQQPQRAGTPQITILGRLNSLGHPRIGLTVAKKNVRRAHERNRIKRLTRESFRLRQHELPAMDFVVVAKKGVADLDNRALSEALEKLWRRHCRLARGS
# Assay: relative kcat/Km (krel) vs genomic leader AAAGAU (relative (reference leader = 1)); higher = faster RNase P cleavage
# Protocol: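 HTS-Kin: a pool of ptRNA-Met (21C construct) with all 4096 combinations of 5' leader nucleotides N(-6) to N(-1) was processed in vitro by E. coli RNase P (P RNA + rnpA/C5 protein) under multiple-turnover conditions at 37 C, pH 8, 17.5 mM MgCl2. Residual substrate was Illumina-sequenced at several fractions reacted, and relative kcat/Km (krel) was computed by internal competition kinetics, calibrated to the genomic leader (AAAGAU = 1). The listed hexamer is the varied N(-6)..N(-1) leader (DNA letters), and it sits between a fixed 5' stem-loop flank (GCAUGCACGAAAGUGCGUGCUAUGAA) and the mature tRNA-Met starting GGCUACGUAGCUCAGUUGG. Two technical replicates are averaged.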
# [1] = fraction of substrate reacted: ~13-16% (15.68% repeat 1, 13.17% repeat 2)
# [2] = fraction of substrate reacted: ~26-29% (28.66% repeat 1, 26.4% repeat 2)
# [3] = fraction of substrate reacted: ~9-10% (9.79% repeat 1, 9.1% repeat 2)
Sequence,relative kcat/Km [1],relative kcat/Km [2],relative kcat/Km [3]
GTCTTG,1.96 ± 0.21,3.58 ± 0.69,2.05 ± 1.9
GATTAT,4.67 ± 0.86,7.25 ± 3.7,3.36 ± 0.24
TTGCAA,2.13 ± 0.72,2.92 ± 0.97,1.54 ± 0.37
GGGATG,,0.779 ± 0.15,0.585 ± 0.41
ATGTCA,1.97 ± 0.16,2.71 ± 1,1.69 ± 0.74
GGCTTC,1.31 ± 0.14,1.7 ± 0.44,0.513 ± 0.13
CTCTGT,1.81 ± 1.4,2.05 ± 1.6,0.825 ± 0.31
ATTCTA,2.17 ± 0.23,2.44 ± 0.73,2.57 ± 2.1
TCGGGC,,1.18 ± 0.74,
ATTCCA,2.11 ± 0.63,1.93 ± 0.82,2.17 ± 0.89
CATTGC,4.2 ± 0.93,5.82 ± 2.3,3.51 ± 1.1
GTCGAG,2.123 ± 0.001,4.03 ± 1.6,2.05 ± 1.5
ATCCGG,0.394 ± 0.063,0.881 ± 0.16,
CAGTCA,1.64 ± 1.4,2.56 ± 1.5,1.56 ± 0.78
CTCAAC,5.06 ± 1.2,7.63 ± 3.4,3.75 ± 0.14
TTCAGA,6.69 ± 1.9,10.5 ± 4.5,5.95 ± 2.5
GCTAGA,1.71 ± 0.21,2.45 ± 0.62,1.329 ± 0.007
TGCGCA,1.69 ± 0.53,2.46 ± 0.77,2 ± 0.91
ATCTGC,3.94 ± 1.9,6.13 ± 3,3.18 ± 0.4
TATGGT,,1.77 ± 1.3,
GCTCGC,1.58 ± 0.13,1.96 ± 0.049,1.28 ± 1.3
TTCTTC,5.94 ± 0.85,7.95 ± 3.2,4.65 ± 1.6

Sequence,relative kcat/Km [1],relative kcat/Km [2],relative kcat/Km [3]
TGTTCT,2.58 ± 0.73,4.41 ± 1.8,1.986 ± 0.0021
CTCATA,4.93 ± 0.27,6.23 ± 2.5,3.84 ± 2.5
TCATCT,2.78 ± 0.36,4.09 ± 1,2.18 ± 1.2
AACTAG,2.8 ± 0.61,3.95 ± 1.3,3.36 ± 2.5
CCCCAT,3.312 ± 0.011,4.95 ± 1.3,1.7 ± 1.5
ATGCAG,0.709 ± 0.22,0.668 ± 0.4,
GTGACT,0.972 ± 0.2,1.08 ± 0.28,
CTCCAA,4.62 ± 0.048,6.98 ± 2.8,4.23 ± 2.1
CCCTAA,4.41 ± 1.4,6.7 ± 3.1,3.68 ± 0.17
CCCTTT,3.73 ± 1.1,5.02 ± 2,2.73 ± 0.52
GTCACT,3.29 ± 0.15,6.31 ± 2.5,3.36 ± 0.97
CTATAG,1.823 ± 0.012,3.4 ± 0.44,2.47 ± 1.2
GGTAAG,0.931 ± 0.053,2.32 ± 1.1,1.39 ± 1.3
CGGTCC,,0.889 ± 0.14,
AGATGT,,1.84 ± 1.7,0.906 ± 0.45
TTCCGA,6.28 ± 2,9.5 ± 4.6,4.31 ± 1.2
CTTTTA,2.79 ± 0.91,3.18 ± 1.2,2.68 ± 0.65
TGCTAT,2.69 ± 0.56,3.79 ± 1.5,2.93 ± 0.94
TTTGGG,,1.56 ± 1.5,
TCCACT,3.06 ± 0.4,4.72 ± 1.1,2.76 ± 1.1
TTCGTA,4.26 ± 0.22,6.35 ± 2.4,3.36 ± 1.3
TCCCAC,5.53 ± 1.1,7.79 ± 3,4.44 ± 1.1

Sequence,relative kcat/Km [1],relative kcat/Km [2],relative kcat/Km [3]
GAGGTG,,0.61 ± 0.57,
TGATTA,2.91 ± 0.12,3.73 ± 1.7,2.2 ± 0.59
GTCTAC,6.86 ± 2.4,10.1 ± 4.8,4.47 ± 0.65
CGCATT,2.95 ± 0.92,4.66 ± 2,2.39 ± 0.24
CACTAT,6.06 ± 2,8.37 ± 3.9,4.78 ± 1.4
GTCATT,5.21 ± 2,8.08 ± 4,4.45 ± 1.6
TTCACT,5.27 ± 1.4,7.57 ± 3.1,4.07 ± 1.2
TCAGCC,2.37 ± 0.56,3.15 ± 0.59,2.48 ± 0.96
CCTACA,1.82 ± 0.36,1.9 ± 0.68,2.23 ± 1.1
GTCATC,5.36 ± 1.2,8.03 ± 3.5,4.03 ± 1.8
ACTTTA,1.89 ± 0.44,2.18 ± 0.5,1.56 ± 0.72
TTAGAA,2.61 ± 0.03,3.57 ± 1.4,2.72 ± 1.5
GGTCAC,2.2 ± 0.29,3.14 ± 0.83,2.53 ± 0.97
TACATC,4.44 ± 0.76,6.8 ± 2.7,3.03 ± 0.57
TTCATG,2.08 ± 0.48,4.3 ± 1.5,2 ± 2
TCCGAA,6.23 ± 1.9,9.05 ± 3.9,5.05 ± 1.9
GTGTAA,2.41 ± 1.1,2.94 ± 1.5,1.31 ± 0.75
ACCCAC,3.71 ± 0.7,5.48 ± 1.8,3.6 ± 1.7
ATCATC,4.72 ± 0.78,6.25 ± 2.5,3.27 ± 0.66
CTTCAA,3.11 ± 0.12,3.96 ± 1.1,3.2 ± 2.3
GTCCGC,5.24 ± 1.4,8 ± 3.3,3.94 ± 0.68
